Results reported in PubChem BioAssay AID2561 (National Center for Advancing Translational Sciences (NCATS), 2010).
Values joined by “and” are separate entries in the source; they are usually repeats but may differ in a detail not shown here. Identical values can stand only once. Inconclusive results are not listed. Active and inactive are the calls of the source. The call rests on the fitted dose curve; in most records, active means well fitted inhibition curve with a large enough effect; inconclusive means small, poorly fitted or top-dose-only effect, or effect the other way; inactive means flat fitted curve, though single readings scatter.

Target: Pyruvate kinase (Leishmania mexicana) (UniProt Q27686)
Sequence (Q27686 whole entry, looked up): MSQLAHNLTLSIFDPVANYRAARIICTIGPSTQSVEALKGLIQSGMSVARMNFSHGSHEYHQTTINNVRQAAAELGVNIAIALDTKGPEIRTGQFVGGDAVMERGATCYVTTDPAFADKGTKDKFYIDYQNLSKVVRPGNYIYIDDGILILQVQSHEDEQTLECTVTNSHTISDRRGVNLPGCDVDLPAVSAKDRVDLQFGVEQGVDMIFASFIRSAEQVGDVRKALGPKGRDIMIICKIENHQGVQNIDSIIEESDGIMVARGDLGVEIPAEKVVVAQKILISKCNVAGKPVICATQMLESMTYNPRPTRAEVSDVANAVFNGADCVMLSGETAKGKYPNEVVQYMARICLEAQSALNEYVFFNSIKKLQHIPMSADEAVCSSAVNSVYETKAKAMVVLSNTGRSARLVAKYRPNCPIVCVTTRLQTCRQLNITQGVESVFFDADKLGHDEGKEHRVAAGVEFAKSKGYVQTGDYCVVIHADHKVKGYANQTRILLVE
Experiment: Confirmation Assay for Inhibitors of Leishmania Mexicana Pyruvate Kinase (LmPK): for Probe SAR
Conditions: purified LmPK, ATP generation, Kinase-Glo luminescence; series mostly up to 57.5 µM
From the text: NIH Chemical Genomics Center [NCGC] Malcolm Walkinshaw, Hugh Morgan, Linda Gilmore University of Edinburgh, UK MLPCN Grant: 1 R03 MH085697-01 NCGC Assay Overview: Pyruvate kinase (L. Mexicana) (LmPK) enzyme was supplied as a highly purified (>95% pure) sulphate-free preparation from University of Edinburgh, UK and assayed for its ability to generate ATP from ADP using phosphoenolpyruvate (PEP) as a substrate. ATP generation was detected in a coupled reaction by luciferase-mediated luminescence, an ATP-dependent process. Pyruvate kinase substrates, PEP and ADP, were present in the assay at Km and approximately 10-fold below Km respectively. The enzyme was assayed at an intermediate level of activity to screen for both inhibitors and activators.
NCGC Assay Protocol Summary: Three uL of enzyme mix (kept on ice) in assay buffer (50 mM Imidazole pH7.2, 50 mM KCl, 7 mM MgCl2, 0.01% Tween 20, 0.05% BSA) containing PEP (0.5 mM final concentration) and LmPK (0.1 nM final concentration) was dispensed into white solid bottom 1,536 well microtiter plates. 23 nL of compound were delivered by a pin tool and 1 uL of ADP mix in assay buffer (r.t; 0.1 mM final ADP concentration) was added. Plates were incubated at room temperature for 1 hour. Two uL of detection mix (Kinase-Glo, Promega; at 4 degree Celsius protected from light) was added and luminescence read by a ViewLux (Perkin Elmer) at 1 second exposure/plate. Data were normalized to the uninhibited and AC100 inhibition (no enzyme). To monitor activation, the first column contained a five-fold concentration of LmPK (0.5 nM).
Potency means the concentration at half of the fitted maximal effect.

Potency, inactive:
COc1cccc(Cn2ncc3c4sc(S(C)=O)cc4n(C)c3c2=O)c1 (stereo not given), Cc1ccc(NS(=O)(=O)c2ccc3c(c2)n(C)c(=O)n3C)cc1C, Cc1ccc(Nc2c(-c3ccsc3)nc3c(C)cccn23)cc1, O=C1CCc2cc(S(=O)(=O)Nc3cccc(C(F)(F)F)c3)ccc2N1, COc1cccc(N2C(=O)c3ccccc3C2=O)n1, COc1ccc(N2C(=O)c3ccccc3S2(=O)=O)cc1, Cc1ccccc1NS(=O)(=O)c1ccc2c(c1)CCC(=O)N2, Cc1ccc(NS(=O)(=O)c2cc3c(cc2Cl)CCC(=O)N3)cc1C, O=C1c2ccccc2C(=O)N1Cc1ccccn1, O=C1NS(=O)(=O)c2cc(Br)ccc21, COc1ccccc1NS(=O)(=O)c1ccc2c(c1)CCC(=O)N2, CC(=O)N1CCc2cc(S(=O)(=O)Nc3ccc(C)c(C)c3)ccc21, CN=c1nc(-c2ccccc2)n(-c2ccccc2)s1, CN(C)c1cccc(S(=O)(=O)N2CCN(S(=O)(=O)c3ccc4c(c3)OCCO4)CC2)c1, Cc1ccn2c(NC3CCCCC3)c(-c3ccc(C)o3)nc2c1, Cc1scc2c1C(=O)NS2(=O)=O, COc1cccc(OC2=NS(=O)(=O)c3ccccc32)c1, O=[S+]1([O-])N=C(Oc2cccnc2)c2ccccc21, CC(=O)Nc1cccc(S(=O)(=O)Nc2ccc(C)c(C)c2)c1, CC(=O)Nc1ccccc1OC1=N[S+](=O)([O-])c2ccccc21, COc1cccc(NS(=O)(=O)c2ccc3c(c2)CCC(=O)N3)c1, O=C1c2ccccc2C(=O)N1c1cnc2ccccc2c1, O=C1c2ccccc2C(=O)N1c1cccc(O)c1, Cc1cc(C)c2ccc(C3C(=O)c4ccc(O)cc4C3=O)nc2c1 (stereo not given), O=C1c2ccccc2C(=O)N1Cc1ccccc1, O=C1c2ccccc2C(=O)N1Cc1ccncc1, Cc1ccc(NS(=O)(=O)c2cc3c(cc2F)NC(=O)CC3)cc1C, Cc1ccc(NS(=O)(=O)c2cc3c(cc2N2CCCCC2)NC(=O)CC3)cc1C, Cc1ccc(NS(=O)(=O)c2ccc3c(c2)CC(=O)N3C)cc1C, Cc1ccc(NS(=O)(=O)c2ccc3c(c2)NC(=O)CO3)cc1C, O=C1CCc2cc(S(=O)(=O)Nc3ccc4c(c3)OCCO4)ccc2N1, Cc1ccn2c(NCc3ccco3)c(-c3ccccc3)nc2c1

Potency, active:
O=C(O)c1ccccc1SC1=NS(=O)(=O)c2ccccc21 4.61 µM and 8.91 µM, O=S1(=O)N=C(Oc2ccccc2F)c2ccccc21 3.26 µM, O=S1(=O)N=C(Oc2ccccc2Br)c2ccccc21 5.8 µM, Cc1cccc(OC2=NS(=O)(=O)c3ccccc32)c1 7.02 µM, O=S1(=O)N=C(Oc2ccccc2-c2ccccc2)c2ccccc21 3.66 µM, O=S1(=O)N=C(Oc2ccc(-c3ccccc3)cc2)c2ccccc21 4.11 µM, O=S1(=O)N=C(Sc2ccc3c(c2)OCCO3)c2ccccc21 3.66 µM, O=S1(=O)N=C(Sc2cc(C(F)(F)F)cc(C(F)(F)F)c2)c2ccccc21 2.91 µM
